From the supplement of paper PMC6555819

Tested on: PPARg:RXRa DBDmut IVT, anti-RXR (DBD mutation: RXRa K156A/R161A, NR concentration 270 nM, RXRa partner concentration 90 nM)
Assay: PBM binding z-score (relative to random genomic background probes); higher = stronger binding; sequences stand for … in GC…GCGATTGACAGCGTAGAATGAAGG
How it was run: (§1)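 Antibodies against each partner of ligand-free nuclear receptor dimers (one per run) detected binding on custom Agilent 4×180K protein-binding microarrays after 1 h incubation. The double-stranded probes had 34-nt variable regions carrying direct-repeat seeds, single-nucleotide variants, half-site ablations and random human genomic background sequences. Binding z-scores, from regression-normalized fluorescence, use the random background probes as reference.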

Row | Sequence | PBM binding z-score
1 | CCTACTGGGCCAAAGGTCATTGCTTCCAATGCTC | 5.34
2 | TCTATCAGTTGATTAGGGCAACCGAAACAGCGGA | 1.54
3 | TCGAGTAGGTGAGGGGCATTCAGAATGGCGTCGA | 3.64
4 | CCGAATGGGGCATAAGGTTACCATAAGCCAGCCC | 0.417
5 | CGTCCAAGGTCAATGCTAGGTCCGTGAAAGCATT | 2.99
6 | CCGACTGGGGCAGAAAGGTTATCATACCATCCGG | 1.78
7 | AGAATGAGGTTACCAAAGAGCAGGGAAACGCTTG | 3.47
8 | TCTTGTAGAGCAGCAGGTTAAGAAAGCTGGCCAA | 1.09
9 | CAAACTAGATCACAGAGGTCAAAGTCCGTGCGTA | 3.96
10 | CCTACAGGGCCATTCAGAGGTCATTGATCATATG | 0.235
11 | CGAACTAGCTCATTGACAGGACAGTGAATAGTAA | -0.0116
12 | GGAACGAGGGCATTCGGGTTGATAGCATGGCGAT | 2.77
13 | CTCGAAAGGTCCTGCTCAGGTGAGTATACCAAAC | -0.108
14 | AGAATGAGGATATACGTAGATCAGGGAAGAAAGT | -0.138
15 | ATCGAAAGGTCTAGGTGAGTATAGAGAAAGGGAA | 0.689
16 | TTACCAAGGTGAGCTGAGGTCGTTGATCCAACTC | 1.28
17 | GATACAGAGTCAAGGCCAGAGTACGCGTATTGAT | -0.108
18 | CGTCCAAGGTCAGAGAGATCAGTGAATGCCGAGT | 2.6

Tested on: PPARg:RXRa IVT, anti-PPARg (NR concentration 270 nM, RXRa partner concentration 90 nM)
Assay: as above
How it was run: as §1

Row | Sequence | PBM binding z-score
19 | CAAACTAGGTTAAGAGGTCAAAGTCCGCTTCCCG | 7.32
20 | CGTCCAAGGTCAGCAGGTCCGTGAAAGCGACGTG | 2.38
21 | CGTCATAGTTCAACTAAGGTAACGTAAAGCACGC | 1.07
22 | ACCTCTAGGTAAAAGTTCAGTGAATCCCGAGGAT | 3.3
23 | GCATATAGGTAATACAAGGTGAAAGCCCGATTGT | 3.27
24 | CGAACTAGGTCATTGACAGTACAGTGAATAGTAA | 8.48
25 | AGTCAAAGTTCATTAGGTAACGTAAGATTCAGCT | 4.02
26 | TCTTGTAGATCAACCGGAGGTTAAGAAAGATCGA | 0.867
27 | CGAACTAGGTCAGAACAGGCCAGTGAAGGATGAT | 7.16
28 | ATCTCTAGGTAAGACTCAGTTCAGTTAAGAACGC | 1.36
29 | AGAATGAGCTTACCAAAGATCAGGGAAACGCTTG | -0.433
30 | GATACAGGATCAAGGCCAGAGTACGCGTATTGAT | -0.0749
31 | CGAACTAGGTCAGAACAGGACTGTGAAGGATGAT | 7.13
32 | GCTGCTAGGGCAACTGATGGTCAGCTAAAGCTCG | 1.23
33 | CTCGAAAGGTCGTGCTCGGGTGAGTATACCAAAC | 1.72
34 | GCTTGTAGATCAAGGTTAAGACAGACTAAGCTAA | 1.34
35 | TCTATTAGCTGATTAGGGCAACCGAAACAGCGGA | 1.49
36 | ACTTACGGGTCAAAGAGGTTATAGCACGCGTATA | 3.85
37 | TCTAGTTGGTCAAAGGACACACACTCGAAATGCG | 2.63
38 | GCTGCTAGCTCAGGTTGGTCAGCTAACGGGTACG | -0.678

Row | Sequence | PBM binding z-score
39 | GCTGCTAGGTCAACTGATGGGCAGCTAAAGCTCG | 4
40 | CGGACTGGGGCATAAGGTTACCATAAGCCAGCCC | 5.2
41 | CCTACTGGGCCAAAGGTCATTGCTTCCAATGCTC | 6.61
42 | TCTATCAGTTGATTAGGGCAACCGAAACAGCGGA | 1.42
43 | TCGAGTAGGTGAGGGGCATTCAGAATGGCGTCGA | 3.75
44 | CCGAATGGGGCATAAGGTTACCATAAGCCAGCCC | 1.24
45 | CGTCCAAGGTCAATGCTAGGTCCGTGAAAGCATT | 3.02
46 | CCGACTGGGGCAGAAAGGTTATCATACCATCCGG | 1.73
47 | AGAATGAGGTTACCAAAGAGCAGGGAAACGCTTG | 2.96
48 | TCTTGTAGAGCAGCAGGTTAAGAAAGCTGGCCAA | 0.666
49 | CAAACTAGATCACAGAGGTCAAAGTCCGTGCGTA | 4.36
50 | CCTACAGGGCCATTCAGAGGTCATTGATCATATG | 0.996
51 | CGAACTAGCTCATTGACAGGACAGTGAATAGTAA | -0.052
52 | GGAACGAGGGCATTCGGGTTGATAGCATGGCGAT | 2.27
53 | CTCGAAAGGTCCTGCTCAGGTGAGTATACCAAAC | 0.189
54 | AGAATGAGGATATACGTAGATCAGGGAAGAAAGT | -0.218
55 | ATCGAAAGGTCTAGGTGAGTATAGAGAAAGGGAA | 1.37
56 | TTACCAAGGTGAGCTGAGGTCGTTGATCCAACTC | 2.17
57 | GATACAGAGTCAAGGCCAGAGTACGCGTATTGAT | -0.0303
58 | CGTCCAAGGTCAGAGAGATCAGTGAATGCCGAGT | 2.11

Tested on: PPARg DBDmut:RXRa IVT, anti-PPARg (DBD mutation: PPARg1 K132A/R137A, NR concentration 270 nM, RXRa partner concentration 90 nM)
Assay: as above
How it was run: as §1

Row | Sequence | PBM binding z-score
59 | CAAACTAGGTTAAGAGGTCAAAGTCCGCTTCCCG | 2.96
60 | CGTCCAAGGTCAGCAGGTCCGTGAAAGCGACGTG | -0.178
61 | CGTCATAGTTCAACTAAGGTAACGTAAAGCACGC | 0.48
62 | ACCTCTAGGTAAAAGTTCAGTGAATCCCGAGGAT | 0.37
63 | GCATATAGGTAATACAAGGTGAAAGCCCGATTGT | 1.21
64 | CGAACTAGGTCATTGACAGTACAGTGAATAGTAA | 3.53
65 | AGTCAAAGTTCATTAGGTAACGTAAGATTCAGCT | 1.72
66 | TCTTGTAGATCAACCGGAGGTTAAGAAAGATCGA | 0.463
67 | CGAACTAGGTCAGAACAGGCCAGTGAAGGATGAT | 0.994
68 | ATCTCTAGGTAAGACTCAGTTCAGTTAAGAACGC | 0.719
69 | AGAATGAGCTTACCAAAGATCAGGGAAACGCTTG | -0.258
70 | GATACAGGATCAAGGCCAGAGTACGCGTATTGAT | 0.581
71 | CGAACTAGGTCAGAACAGGACTGTGAAGGATGAT | 0.747
72 | GCTGCTAGGGCAACTGATGGTCAGCTAAAGCTCG | -0.683
73 | CTCGAAAGGTCGTGCTCGGGTGAGTATACCAAAC | 0.595
74 | GCTTGTAGATCAAGGTTAAGACAGACTAAGCTAA | 0.667
75 | TCTATTAGCTGATTAGGGCAACCGAAACAGCGGA | 0.731
76 | ACTTACGGGTCAAAGAGGTTATAGCACGCGTATA | 1.03
77 | TCTAGTTGGTCAAAGGACACACACTCGAAATGCG | 1.26
78 | GCTGCTAGCTCAGGTTGGTCAGCTAACGGGTACG | -1.21

Row | Sequence | PBM binding z-score
79 | GCTGCTAGGTCAACTGATGGGCAGCTAAAGCTCG | -0.683
80 | CGGACTGGGGCATAAGGTTACCATAAGCCAGCCC | 1.2
81 | CCTACTGGGCCAAAGGTCATTGCTTCCAATGCTC | -0.293
82 | TCTATCAGTTGATTAGGGCAACCGAAACAGCGGA | 0.737
83 | TCGAGTAGGTGAGGGGCATTCAGAATGGCGTCGA | -0.208
84 | CCGAATGGGGCATAAGGTTACCATAAGCCAGCCC | -1.29
85 | CGTCCAAGGTCAATGCTAGGTCCGTGAAAGCATT | 0.341
86 | CCGACTGGGGCAGAAAGGTTATCATACCATCCGG | -1.01
87 | AGAATGAGGTTACCAAAGAGCAGGGAAACGCTTG | 0.794
88 | TCTTGTAGAGCAGCAGGTTAAGAAAGCTGGCCAA | -0.321
89 | CAAACTAGATCACAGAGGTCAAAGTCCGTGCGTA | 1
90 | CCTACAGGGCCATTCAGAGGTCATTGATCATATG | -0.322
91 | CGAACTAGCTCATTGACAGGACAGTGAATAGTAA | 0.48
92 | GGAACGAGGGCATTCGGGTTGATAGCATGGCGAT | 0.359
93 | CTCGAAAGGTCCTGCTCAGGTGAGTATACCAAAC | 0.172
94 | AGAATGAGGATATACGTAGATCAGGGAAGAAAGT | 0.0706
95 | ATCGAAAGGTCTAGGTGAGTATAGAGAAAGGGAA | 0.807
96 | TTACCAAGGTGAGCTGAGGTCGTTGATCCAACTC | -0.497
97 | GATACAGAGTCAAGGCCAGAGTACGCGTATTGAT | 0.127
98 | CGTCCAAGGTCAGAGAGATCAGTGAATGCCGAGT | 0.0329
